Test results reported in PubChem BioAssay AID624453 (National Center for Advancing Translational Sciences (NCATS), 2012).
Activity calls are given as the source filed them. Calls follow the shape of the dose curve; as a rule, active = well fitted curve in the direction sought with a large enough effect; inactive = no such curve, though single readings can be large or run the other way.

These molecules were tested against D(2) dopamine receptor (Homo sapiens) (UniProt P14416) (assay: HTS Assay for Allosteric Antagonists of the Human D2 Dopamine Receptor: Hit Validation in primary assay). Settings: HEK293 TREx D2, calcium flux, dopamine EC80 antagonism; series mostly up to 41.8 µM; activity change, negative = inhibition: at the top concentration.
Description: Dopamine receptors (DARs) are involved in the etiology and/or therapy of a number of neuropsychiatric and endocrine disorders. For instance, all receptor-based antiparkinsonian drugs work via stimulating the D2 DAR subtype whereas all FDA-approved antipsychotic agents are antagonists of this receptor. […] There are three different types of allosteric modulators that we are seeking, two of which will stimulate or augment receptor signaling, allosteric agonists and potentiators, while the third, allosteric antagonists, will attenuate receptor signaling. The present primary screening assay measures compound antagonism after an EC80 addition of dopamine by tracking calcium flux in a […], inducible Hek293 Trex D2 cell line. NIH Chemical Genomics Center [NCGC] NIH Molecular Libraries Probe Centers Network [MLPCN] MLPCN Grant: NS064831 Assay Submitter (PI): David Sibley
Freshly passaged cells are plated in 1536 well black, clear bottom plates at a density of 4000 cells/well in 3 ul of complete media containing 1x tetracycline inducer. After an overnight incubation at 30 C in 5% CO2, cells are loaded with 2 ul of the no wash Calcium Assay Kit (ABD Bioquest) and incubated at room temperature for 30 to 90 minutes before it's read.

D(2) dopamine receptor (Homo sapiens), sequence (P14416 whole entry, looked up): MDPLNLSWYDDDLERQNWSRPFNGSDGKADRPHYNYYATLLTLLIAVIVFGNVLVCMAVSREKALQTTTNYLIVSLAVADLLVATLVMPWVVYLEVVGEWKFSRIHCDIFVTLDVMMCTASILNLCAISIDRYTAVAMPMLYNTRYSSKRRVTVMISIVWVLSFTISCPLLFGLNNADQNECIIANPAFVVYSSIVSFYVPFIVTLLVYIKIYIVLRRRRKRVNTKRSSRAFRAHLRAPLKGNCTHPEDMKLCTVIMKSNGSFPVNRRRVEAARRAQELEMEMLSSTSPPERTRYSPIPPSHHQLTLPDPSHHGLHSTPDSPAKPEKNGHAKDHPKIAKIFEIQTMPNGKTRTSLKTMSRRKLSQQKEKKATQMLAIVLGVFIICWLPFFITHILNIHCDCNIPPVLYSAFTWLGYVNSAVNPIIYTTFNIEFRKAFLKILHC

Activity change, negative = inhibition, inactive:
CC1OC(OC2C(CO)OC(OC3C(CO)OC(O)C(O)C3O)C(O)C2O)C(O)C(O)C1NC1C=C(CO)C(O)C(O)C1O (configuration not stated) -16.7%, CC(=O)OC1CC2C(C)(C)C(O)CC(O)[C@@]2(C)C2CC[C@@]3(C)C(=CC(=O)OC3c3ccoc3)[C@]12C (some centres not stated) 15.4%, NS(=O)(=O)c1cc(C2(O)NC(=O)c3ccccc32)ccc1Cl (configuration not stated) 27.7%, O=C(OCc1ccccc1)c1ccccc1 18.9%, COc1cc(OC)c2ccc(=O)oc2c1 27%, CC(CCC(=O)O)C1CCC2C3CC[C@H]4CC(O)CC[C@@]4(C)C3CC[C@@]12C (some centres not stated) 2.2%, C[C@]12CCC3c4ccc(OS(=O)(=O)O)cc4CCC3C1CCC2=O (some centres not stated) 28.3%, Cc1cc(C)nc(NS(=O)(=O)c2ccc(N)cc2)n1 15.7%, CCCCNc1ccc(C(=O)OCCN(C)C)cc1 7.23%, O=C(O)c1cc(=O)c2ccccc2[nH]1 -4.72%, CC(C)c1c(O)ccc2c1CCC1[C@@](C)(C=O)CCC[C@@]21C (some centres not stated) 35.8%, CCCCCCCCCCCC1=C(O)C(=O)C=C(O)C1=O 42.8%, CC(C)(C)NCC(O)c1cc(O)cc(O)c1 (configuration not stated) 20.4%, CC1=CC(=O)c2ccccc2C1=O 28%, NCC1O[C@@H](OC2C(N)C[C@H](N)[C@@H](O[C@H]3OC(CO)C(O)C(N)C3O)C2O)C(N)C(O)C1O (some centres not stated) 40.9%, COc1ccc(-c2c(O)c3c(OC)c4c(cc3oc2=O)OC(C)(C)C=C4)cc1 34.9%, COc1ccc2cc3[n+](cc2c1OC)CCc1cc2c(cc1-3)OCO2 40.3%
